HSP90 inh: inhibitors of HSP90 luciferase refolding in rabbit reticulocyte lysate; luciferase refolding luminescence, 3 h; inhibition, % at 5.6 µM; 290,000 tested, 0.91% active;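 active = inhibition above the screen-wide mean plus 3 SD, computed separately per campaign, cut at about 16% in these data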;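 also: 0% = DMSO wells and 100% = 60 µM geldanamycin wells; inhibitors lower the luminescence because luciferase stays unfolded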
TROY NFkB inh: TROY signaling inhibition. Q293 LMP1-TROYcd NF-kB luciferase reporter, 4 h. inhibition, % at 10 µM. 360,000 tested, 0.98% active;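 active = compounds whose plate-normalised and pattern-corrected inhibition of the luciferase reporter signal at the single screening dose is 50% or more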
PPC-1+TRAIL kill: kills PPC-1 cancer cells in the presence of TRAIL; 220,000 tested, 0.41% active; PPC-1 cells + TRAIL, ATPLite viability luminescence; cell killing (% activity), % at 4 µM or 5 µM; AID 1443;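 active = cell killing above 50% in the first pass at 4 µM, then a duplicate retest at 5 µM averaging 50% or more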;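 also: plate controls were cells with TRAIL plus DMSO for no effect and medium-only wells lacking cells for full effect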
TWEAK-Fn14 inh: blocks TWEAK-Fn14 interaction in a reporter cell assay; TWEAK-stimulated Fn14 reporter cells, luciferase luminescence, 8 h; inhibition, % at 10 µM; 360,000 tested, 2% active; AID 1159606; in the data active = inhibition above about 50%
C8 TRAIL sens: caspase-8 TRAIL sensitization; NB7+C8 cells + TRAIL, ATPlite viability luminescence; inhibition (viability loss, TRAIL sensitization), % at 10 µM; 360,000 tested, 1% active; AID 624354;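 active = compounds causing at least 50% loss of cell viability in the single-dose screen, relative to plate controls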
Platelet DG rel: modulates dense granule release in human platelets | inhibition, %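 (compounds screened at 7.5 µM in platelet-rich plasma)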 | human platelet-rich plasma, SFLLRN dense granule ATP release, luminescence | AID 1663 | 300,000 tested, 0.22% active;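 active = mean replicate score, as percent of positive control, at or above 50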
Active calls of the source: *; · = no result shown. Shown are actives, neighbours in structure and some others; about 3.5% of the full set was active somewhere.

SMILES	HSP90 inh	TROY NFkB inh	PPC-1+TRAIL kill	TWEAK-Fn14 inh	C8 TRAIL sens	Platelet DG rel
CCSCc1nnc(SCC(=O)c2ccc(OC)cc2)n1C	-2.9	·	32.8	84.0*	-11.4	3.1
O=C(CC1CCCC1)Nc1nc2ccccc2[nH]1	-6.2	-48.1	2.7	0.7	50.6*	-4.0
CCCCOCCCNC(=O)C[C@@H]1C[C@@]2(C(=O)OCC)CCC=C2N(Cc2ccco2)C1=O	·	2.8	·	-7.0	-11.6	·
CCCN1CCC(=O)N([C@H](CSc2ccc(C)cc2)CC(C)C)CC1	·	61.2*	4.7	40.8	13.7	-8.4
COc1cc(-c2noc(C)c2-c2ccc(N(C)C)nc2)cc(OC)c1OC	-7.3	7.2	·	8.1	9.6	-2.8
Cc1ccc(S(=O)(=O)CCC(=O)OC(C)C(=O)NC2CCCCC2C)cc1 (centres undefined)	·	0.3	·	-1.7	-10.1	-13.3
O=C(N/N=C/c1cccs1)c1ccc2c(c1)OCO2	1.8	-30.1	58.6*	42.5	76.3*	1.2
CC(=NNC(=S)Nc1ccccc1)c1ccccn1	·	-38.3	·	-67.9	-9.4	·
Cc1nnc(SCC(=O)N2CCN(c3cccc(Cl)c3)CC2)n1C1CC1	·	-12.8	·	-14.5	-7.0	·
COc1cccc(-c2nnc(-c3ccc(C)o3)o2)c1	8.3	-39.6	44.2	35.9	57.7*	8.2
COc1ccc(-c2cc(C(=O)NC(Cc3cc4ccccc4[nH]3)C(=O)O)c(C)o2)cc1OC (centres undefined)	2.4	3.9	5.8	-9.2	6.5	-0.2
Cc1cc(C(=O)COC(=O)c2n[nH]c3ccccc23)c(C)n1C	-0.3	-53.2	30.3	34.6	58.3*	-1.8
CCc1ccc(S(=O)(=O)Nc2cc(SCC(=O)O)c(O)c3ccccc23)cc1	3.0	60.0*	26.5	83.0*	-12.8	-7.2
COc1ccc(C(=O)OCC(=O)c2c[nH]c3ccccc23)cc1OC	·	-11.8	·	5.3	8.6	·
Clc1ccc(-c2nc3ccccc3nc2-c2ccccc2)cc1	-1.8	-5.0	49.3	28.5	7.9	0.2
Cc1nonc1C(=O)N/N=C/c1ccncc1	2.7	-20.3	2.1	-14.3	-7.2	17.4
COc1cc(OC)cc(-c2cc3ccc(OC)cc3cn2)c1	·	-24.9	·	9.5	82.8*	·
Cc1ccc(-n2c3c(cc(C(=O)NCC(=O)c4ccccc4)c2=O)C(=O)CCC3)cc1	2.3	15.1	·	92.8*	-11.7	17.8
CC(=O)NC(Cc1cc(C)ccc1C)C(=O)N1CCN(C(=O)c2ccc([N+](=O)[O-])cc2)CC1 (centres undefined)	-0.7	-9.9	·	-1.5	5.7	3.1
CNC(=S)NNC(=O)c1cccn(Cc2cccc(C(F)(F)F)c2)c1=O	1.7	13.3	·	8.1	6.8	-3.9
COc1cc(NC(=O)COc2cc(O)c3c(c2)OC(C)(C)CC3=O)cc(OC)c1OC	2.4	48.4	·	77.8*	39.6	-5.1
CC(=NNC(=S)N1CCCCC1)c1cccc(C)n1	·	6.8	·	-39.2	15.9	·
CCNC(=S)NNC(=O)c1cc(-c2ccc(OC)cc2)nc2ccccc12	4.3	-15.5	88.3*	-7.3	88.9*	110.8*
Cc1ccc2c(C)nc(Nc3nc(CSc4nc5ccccc5[nH]4)cc(=O)[nH]3)nc2c1	-3.6	67.7*	23.6	96.2*	40.9	-3.4
CCc1ccc(-c2nc(CS(=O)CC(=O)NCc3ccccc3)c(C)o2)cc1 (centres undefined)	-0.3	20.6	·	57.4*	-2.7	-1.2
SMILES	HSP90 inh	TROY NFkB inh	PPC-1+TRAIL kill	TWEAK-Fn14 inh	C8 TRAIL sens	Platelet DG rel
Cn1ncc2c(O/N=C(\N)c3ccc(C(F)(F)F)cc3)ncnc21	3.1	13.0	14.3	-16.7	95.4*	-4.0
COc1ccccc1-n1cnnc1SC(C)C(=O)Nc1ccc(NC(C)=O)cc1 (centres undefined)	1.4	5.8	3.0	-17.0	-0.3	1.1
COc1ccc(C2CC(c3ccc(Br)cc3)=NN2C(=O)CSC2=NN3CCCC(=O)N=C3S2)cc1 (centres undefined)	-6.4	-6.8	·	2.8	93.3*	4.6
COc1cccc(NC(=O)c2cc(-c3ccco3)nc3ccccc23)c1	·	2.1	·	3.0	-5.2	-1.2
Cc1ccc(C(=O)Nc2cccc(C(F)(F)F)c2)cc1NC(=O)c1c[nH]c2cc(C(F)(F)F)ccc2c1=O	·	-11.8	·	-2.6	1.0	·
CC(=O)Oc1ccc(Cn2c(C)c(C(=O)NCc3ccc4c(c3)OCCO4)sc2=O)cc1	·	67.3*	·	6.1	5.8	·
O=C(O)c1ccc(N=Nc2c(O)[nH]c3cc(Cl)ccc23)cc1	3.1	-60.8	6.3	55.2*	0.3	9.2
O=C1CC(c2ccsc2)Sc2ccccc2N1 (centres undefined)	-1.9	-5.0	3.1	2.0	-4.6	4.3
CCOC(=O)NC(=S)Nc1ccc(OC)cc1	-0.6	-22.5	19.6	-16.0	-0.9	-3.3
CC(C)(C)C(=O)OCc1nc(-c2ccc(C(F)(F)F)cc2)cs1	3.2	73.3*	-2.5	-23.7	8.8	10.2
CCCN=C1N(C)C[C@@H]2[C@@H]3C(=O)N(C)C(=O)[C@@H]3[C@](CC)(C(=O)OC)N12	·	-3.0	·	2.5	3.3	·
C#CCSc1nnc(CSc2nc3ccccc3s2)n1-c1ccccc1	5.8	15.0	13.6	19.1	85.8*	-5.8
Cc1cc(-c2cn3ccccc3n2)c(C)n1-c1ccccc1	1.8	-6.4	4.5	0.3	63.6*	9.4
CCC(=O)Nc1nnc(C)s1	1.5	·	15.3	58.3*	-10.4	-11.4
Oc1ccc(-c2cn3ccccc3n2)cc1O	-4.4	-68.6	·	1.5	26.0	7.1
CSc1ccc(NC(=O)C2(C)CCN2C(=O)c2cc(C)n(C)n2)cc1 (centres undefined)	·	17.2	·	-4.4	-4.1	·
CC(=O)Nc1ccc(C(=O)OCC(=O)N(c2ccccc2)C2CCS(=O)(=O)C2)cc1 (centres undefined)	·	2.0	·	-0.1	20.7	·
O=C(c1ccc(S(=O)(=O)c2ccccc2Cl)c([N+](=O)[O-])c1)N1CCN(Cc2ccccc2)CC1	1.4	33.8	9.3	73.8*	20.5	0.8
CC(C)Cc1nnc(NC(=O)CCC(=O)N2CC(C)CC(C)C2)s1 (centres undefined)	-0.1	-6.2	·	1.5	-10.2	25.1
COc1ccccc1NC(=O)c1c(C)cc(=O)oc1C	2.7	-10.1	11.2	59.7*	7.3	-1.1
O=C1CCCC/C1=C/Nc1cccc(C(F)(F)F)c1	-2.0	-10.6	31.5	-11.3	1.7	3.4
O=C(COC(=O)c1nc(Cl)c(Cl)c(Cl)c1Cl)c1ccc[nH]1	·	67.2*	·	48.8	3.7	9.8
COC(=O)c1ccc(COc2ccc(NC(C)=O)cc2)o1	-0.4	5.1	10.5	-7.5	17.5	2.5
CC(C)NC(=O)N(C)C[C@H]1Oc2ccc(NS(=O)(=O)c3cn(C)cn3)cc2C(=O)N([C@H](C)CO)C[C@@H]1C	·	6.5	·	-16.8	-29.6	·
COc1ccccc1-c1c(C)oc2c(CN3CCN(CCO)CC3)c(O)ccc2c1=O	-0.2	·	4.4	86.2*	-3.9	-0.7

High-throughput results deposited in PubChem BioAssay by several laboratories.
